Pf Dd2 growth – qHTS Primary assay for Inhibitors of Plasmodium falciparum Dd2 growth in vitro; P. falciparum Dd2 growth, SYBR Green, 72 h; Potency, µM (series often up to 28.9 µM), inactives show at the highest dose activity, negative = inhibition, hits mostly inhibitors; actives 4.3% (n = 120,000); AID 1347417, 2020; active means well fitted inhibition curve with a large enough effect;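 further: plate controls were DMSO vehicle for no effect and reference drug for full effect; nearly all actives have a fitted effect of over 65% in size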
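Readout: SYBR Green fluorescence, 485 nm excitation, 535 nm emission, after ~16 h lysis at 37C. Before that, Dd2-infected red cells (2.5% hematocrit) grew 72 h with compound, 29 uM top final concentration.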
* hit, by the source's call; i = inactive; [ ] = another dose, or the depositor's remark. Many of the other results were omitted from the sample, so hits are more common in it than they were. Potency means the concentration at half of the fitted maximal effect.

SMILES | Pf Dd2 growth
O=c1ccc(-c2cc(-c3cccc4cn[nH]c34)cn3cncc23)c[nH]1 | i
CC(C)c1nc2c(c(-c3ccc(Cl)cc3)n1)CCN(CC1CC1)CC2 | -18.0%
O=C(c1nnc(CNCCN2CCCC2)n1-c1ccccc1)N1CCC[C@@H]1C(c1ccccc1)c1ccccc1 | -32.2%
CCc1cccc(NC(=O)CN2C(=O)CN=C(c3ccccc3F)c3cc(Cl)ccc32)c1 | 16.2%
Cn1c(CNC(=O)CCc2ccnc(N3CCCC3)c2)nc2ccccc21 | -15.9%
COCC1CN(C(C)=O)CC12CCN(S(=O)(=O)c1ccc(OC)cc1)CC2 (stereo not drawn) | -10.9%
CNC(=O)CCn1ncc2cc(OC3CCc4cccc(-c5ccccc5)c43)ccc21 (stereo not drawn) | 2.82µM*
CC(C)(C)OC(=O)N1CCC(c2c(C(=O)NCCc3ccccc3)cnn2-c2ccc(F)cc2)CC1 | 11.2µM*
Cc1ccc(S(=O)(=O)N2CCCC(CCC(=O)NCc3ccccn3)C2)cc1 (stereo not drawn) | -12.6%
COc1ccc(CCNc2nc(SCc3cccc(F)c3)nc3ccccc23)cc1OC | -18.1%
CN1CCN([C@H]2CCN(C(=O)c3c(Cl)cnn3C)C[C@H]2CCC(=O)O)CC1 | -1.7%
Cc1cn2nc(-c3nc(C4CCCN(C(=O)c5sccc5C)C4)no3)cc2c(=O)[nH]1 (stereo not drawn) | 4.47µM*
COc1ccc(-c2nc(C)nc3c2CCN(CC2CCCCC2)CC3)cc1 | i
O=C1Nc2ccccc2C12CN([S+](=O)([O-])c1ccccc1)C2 | -8.7%
CCOC(=O)C1=C(C)N=C2SC=C(CC(=O)Nc3ccc(OC)cc3)N2C1c1cccc(OC)c1 (stereo not drawn) | -10.6%
O=S(=O)(c1ccc(Cl)s1)N1CCC(n2cnnc2C2CC2)CC1 | 0.4%
Cc1oc(-c2ccc(Cl)cc2)nc1CN1CCCC(C(=O)NCc2ccc(Cl)cc2)C1 (stereo not drawn) | i
CNC(=O)c1[nH]nc2c1C(c1c(C)nc3ccc(Cl)cn13)CC(=O)N2 (stereo not drawn) | -3.0%
CC1=C[C@@H](CNC(=O)CN(C)C)[C@H](C(C)C)C[C@H]1Cc1nc2ccccc2[nH]1 | i
CCOC(=O)C1=C(CNCc2ccc(Cl)cc2)NC(=O)NC1c1ccccc1 (stereo not drawn) | -7.9%
CN1C(=O)CC(C(=O)O)C12CCN(C(=O)Nc1cccc(F)c1)CC2 (stereo not drawn) | 2.6%
Cc1ccccc1Nc1c(-c2ccc(N3CCOCC3)cc2)nc2ccc(Br)cn12 | 8.91µM*
Cc1ncsc1CN1C(=O)CO[C@H](c2ccc(NC(=O)c3cccnc3)cc2)[C@H]1CO | -1.5%
Cn1ccc2c(NC(=O)C[C@H]3NC(=O)c4ccccc4NC3=O)cccc21 | i
CCCC(=O)N1CCc2cc(S(=O)(=O)NC(C)c3ccccc3)ccc2C1 (stereo not drawn) | -14.4%
SMILES | Pf Dd2 growth
CC(=O)N1CC2(Cc3ccccc31)CN(C(=O)c1ccc(C)cc1)C2 | -14.6%
COc1ccccc1N1CCN(S(=O)(=O)c2ccc(-c3coc(C)n3)cc2)CC1 | 41.1%
CCOc1ccc(C(=O)c2cn(Cc3cccc(OC)c3)c3cc4c(cc3c2=O)OCO4)cc1 | -27.1%
CCN1C(=O)C2(CCN(S(=O)(=O)c3ccc(C)c(C)c3)CC2)c2ccccc21 | i
CC(C)CN1CCN(C(=O)c2ccc3c(c2)C(O)CCCCCN3C)CC1 (stereo not drawn) | i
Cc1oc2c(c1C(=O)N1CCSCC1)CN(Cc1cccc(F)c1)CC2 | 11.2µM*
Cc1c(O)cccc1C(=O)N1CCCN(Cc2ccc(F)cc2)C(C(C)C)C1 (stereo not drawn) | 3.98µM*
CNC(=O)[C@@H]1CN(S(=O)(=O)c2ccc3c(c2)CCC3)C[C@H]1c1nc(C)no1 | 34.6%
CN1CC(=O)N(c2ccccc2F)Cc2c1ncnc2N1CCN(c2ccccn2)CC1 | -16.2%
COCCN1C(=O)c2ccccc2C(C(=O)NC2CCCCCC2)C12CCCC2 (stereo not drawn) | -13.4%
Cc1ccc(CN2CCCc3nc(C)nc(-c4ccc(O)cc4)c3C2)cc1 | 2.82µM*
COc1ccc(-c2nc(C3CC3)nc3c2CCN(C(=O)c2ccc4c(c2)OCO4)CC3)cc1 | 11.2µM*
CCOC(=O)c1c(C)oc2nc(C)nc(N3CCN(c4ccc(C)cc4C)CC3)c12 | 0.5%
O=[S+]1([O-])NC2(CCN(Cc3cccc4ccccc34)CC2)CNc2ccccc21 | -11.5%
CCn1ccc(C(=O)N2CCc3c(nc(-c4ccc(OC)cc4)[nH]c3=O)C2)n1 | -28.9%
COCC(=O)N[C@H]1CO[C@H]2[C@@H]1OC[C@@H]2Nc1nccc(-c2cccc(F)c2)n1 | i
Cc1ccc(Nc2c(-c3cccnc3)nc3ccc(Br)cn23)cc1 | i
O=C(CCCc1ccccc1)N1CCC(Cc2nc(-c3ccc(F)cc3)no2)CC1 | -4.9%
O=C(Nc1ccccc1)N1CCC2(CCCCO2)CC1 | i
Oc1ccc(-c2nc(C3CC3)nc3c2CCN(Cc2ccccn2)CC3)cc1 | i
OC1(CN2CCN(CCc3ccccn3)CC2)CCCNC1 (stereo not drawn) | -3.2%
O=C([C@@H]1C[C@H](F)CN1S(=O)(=O)c1ccc(F)cc1)N1CCc2ccccc2C1 | -3.3%
CC1(C)[C@H](Cc2cc(COc3ccccc3)on2)C[C@@H]1NC(=O)NCc1ccccc1 | -0.8%[44.1 µM]
CN1CCOc2c(C(=O)NCc3cccnc3)cc(-c3ccccc3)cc21 | i
Cc1ccc(NC(=O)Nc2nc3c(s2)CCCCCC3)cc1C | -18.9%
SMILES | Pf Dd2 growth
CC(C)NC(=O)N[C@H]1C[C@@H](Cc2cc(CN3CCN(c4ccccc4)CC3)on2)C1(C)C | 10µM*
CC(C)(C)c1ccc(C(=O)Nc2ccc(NC(=O)c3ccc(Cl)c(Cl)c3)cc2)cc1 | 11.1%
COCc1nc(C2CCCN(C(=O)COc3cccc(C)c3)C2)no1 (stereo not drawn) | 24.3%
Cc1ccc(CNC(=O)CC2CCCN(c3cn[nH]c(=O)c3)C2)cc1 (stereo not drawn) | 0.4%
CN(C)c1cccc(Oc2nnnn2[C@H]2CO[C@H]3[C@@H]2OC[C@@H]3NC(=O)CC(C)(C)CC(=O)O)c1 | 0.3%
Cc1ccc(-n2cc(CN3CCC(CCO)CC3)c(-c3cccc(C)c3)n2)cc1 | 10µM*
COc1cccc(Nc2ccc3c(n2)C(C)(C(=O)NCCc2cnc[nH]2)CN(C)C3)c1 (stereo not drawn) | -1.8%[44.1 µM]
CNC(=O)CCC[C@H]1NC[C@@H]2CC1CN(Cc1ccccc1)C2 | -26.2%
COCCn1c(C)cnc1CC1CCN(C(=O)c2ccc(OC)nc2)CC1 | 16.3%
O=C(COc1ccc(F)cc1)N1CC2CC(C1)[C@H]1CCCC(=O)N1C2 (stereo partly drawn) | -13.0%
O=C([C@@H]1C[C@H](Oc2cccnc2)CN1C(=O)CCc1ccccc1)N1CCOCC1 | -6.0%
Cc1ccncc1C(=O)N1CCC2(CC1)c1[nH]c3ccccc3c1CCN2C | i
CCC1Oc2ccc(NC(=O)c3ccccc3F)cc2CN(Cc2ccccc2F)C1=O (stereo not drawn) | 5.62µM*
Cc1nc(CCCNC(=O)c2cc(S(N)(=O)=O)ccc2F)sc1C | 12.1%
Cc1c(CN(C)c2cc(C3CC(O)C3)nc(N)n2)[nH]c2ccccc12 (stereo not drawn) | -15.6%
COC(=O)[C@@H]1Cc2c([nH]c3ccccc23)[C@H]2C[C@@H](NCCN3CCOCC3)C[C@@H](c3ccc(C(F)(F)F)cc3)N21 | 8.91µM*
CC(C)CCNC(=O)Cn1nc(N2CCN(c3ccccc3)CC2)ccc1=O | 3.5%
COc1ccc(O[C@H]2COCCN(C(=O)c3cc(C)oc3C(F)(F)F)C2)cc1 | -21.3%[44.1 µM]

Assay outcomes deposited in PubChem by National Center for Advancing Translational Sciences (NCATS).
